Bioassay records: PubChem BioAssay, National Center for Advancing Translational Sciences (NCATS)
KB-3-1 cytotox: qHTS assay for MDR1-selective chemotherapeutics: Primary screen using the parental adenocarcinoma cell KB-3-1; KB-3-1 viability, CellTiter-Glo ATP luminescence, 72 h; Potency, µM (highest dose often 46.1 µM), hits mostly cytotoxic; 1.4% of 400,000 active; AID 1347075, 2019; also: potency is read from the fitted curve at half-maximal effect; nearly all actives have a fitted effect of over 60% in size
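Using CellTiter-Glo luminescence, growth of non-resistant KB-3-1 adenocarcinoma cells is assessed 72 h after pin-tool compound addition at 37 °C. Normalized responses across the concentration series yield fitted curves.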
HT1080 IDH1KD tx: qHTS for induction of synthetic lethality in tumor cells producing 2HG: qHTS for the HT-1080-IDH1KD cell line; HT-1080 IDH1 knockdown viability, ATP luminescence, 48 h; Potency, µM (highest dose often 46.1 µM), inactives show top-dose activity, negative = toxicity, hits mostly cytotoxic; 2% of 360,000 active;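 also: potency is read from the fitted curve at half-maximal effect; 0% = DMSO wells and -100% = cell-free medium wells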
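CellTiter-Glo luminescence after 48 h compound exposure at 37 degrees C of IDH1-knockdown HT-1080 cells in 5% FBS RPMI. %Activity scaled between DMSO wells and cell-free media wells, with curves fitted and assigned curve classes.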
IL-1B inflam inh: qHTS for Inhibitors of Inflammasome Signaling: IL-1-beta AlphaLISA Primary Screen; AID 743279, 2014; activity change, % at 57.5 µM; 4.7% of 360,000 active; THP-1 LPS/ATP IL-1B secretion, AlphaLISA, 16 h; stronger effect = lower value; in the data active = activity change below about -50%; inconclusive = mostly about -30% to -49%
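THP-1 cells pretreated 1 hr with compounds (up to 57.5 uM final), then stimulated with LPS (250 ng/mL final) plus ATP (1.25 mM final); secreted IL-1B measured by AlphaLISA after 16 hr, decreased signal indicating inhibition.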
HT1080NT lethal: qHTS for induction of synthetic lethality in tumor cells producing 2HG: qHTS for the HT-1080-NT fibrosarcoma cell line; HT-1080-NT fibrosarcoma viability, CellTiter-Glo ATP luminescence, 48 h; Potency, µM (highest dose often 46.1 µM), for inactives: at the highest dose activity, negative = less viability, actives largely listed as cytotoxic; 1.6% of 360,000 active; AID 686970, 2013;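 also: NT is the 2HG producing partner of a matched IDH1 knockdown line; potency is read from the fitted curve at half-maximal effect; 0% = DMSO-treated cells and -100% = media-only wells without cells; nearly all actives have a fitted effect of over 55% in size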
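Fibrosarcoma NT cells, 750 per well in 5% FBS RPMI, were exposed to compound for 48 hours. Viability: CellTiter-Glo luminescence.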
KB-V1 cytotox: qHTS assay for MDR1-selective chemotherapeutics: Primary screen using the drug-selected MDR subline cells KB-V1; 3.4% of 400,000 active; KB-V1 MDR cells viability, CellTiter-Glo, 72 h; AID 1347076, 2019; Potency, µM (titrated, usually from 46.1 µM), usual class: cytotoxic; also: potency is read from the fitted curve at half-maximal effect; nearly all actives have a fitted effect of over 60% in size
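In this primary screen, KB-V1 cells overexpressing P-gp are incubated with library compounds (lowest to highest concentration) for 72 h at 37 degrees C before a luminescent ATP viability read.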
The depositor's hits bear a star; ! = not confirmed by another sample; [ ] = another dose, or the depositor's remark. Only some compounds are listed: those with a hit (about 8.8% of all), similar ones and a draw of the others. Unless noted, calls follow the shape of the dose curve; as a rule, active = well fitted curve in the direction sought with a large enough effect; inconclusive = small, poorly fitted or top-dose-only effect, or another doubt; inactive = no such curve, though single readings can be large; an effect the other way counts as inactive or inconclusive. Unless noted, % is scaled to controls: 0 for no effect and ±100 for the full control effect.

COc1ccc(-c2ccnc3c(Br)c(C)nn23)cc1 was read as KB-3-1 cytotox inactive, HT1080 IDH1KD tx -11%, IL-1B inflam inh 38, HT1080NT lethal -3% and KB-V1 cytotox inactive.
COc1ccc(N2CCN(C(=O)c3cccc(N4C(=O)C5C6C=CC(C6)C5C4=O)c3)CC2)cc1 (stereo not drawn) was read as KB-3-1 cytotox inactive, HT1080 IDH1KD tx 3%, IL-1B inflam inh 6, HT1080NT lethal 2% and KB-V1 cytotox inactive.
For COc1cccc(-n2nnc3c(=O)n(Cc4ccc(C)cc4)cnc32)c1 the results were KB-3-1 cytotox inactive, HT1080 IDH1KD tx 0%, IL-1B inflam inh 21, HT1080NT lethal 9% and KB-V1 cytotox inconclusive.
Screening COc1ccc(CCNC(=O)C2(c3cccs3)CCOCC2)cc1 returned KB-3-1 cytotox inactive and KB-V1 cytotox inactive.
For CC(C)CN1CCC(C(=O)NC(c2ccc(F)cc2)c2ccc3ccccc3n2)CC1 (stereo not drawn) the results were KB-3-1 cytotox inactive, HT1080 IDH1KD tx -7%, IL-1B inflam inh inconclusive, HT1080NT lethal -19% and KB-V1 cytotox inactive.
Cc1cc(NC(=O)c2cc(-c3ccncc3)nc3c(C)cccc23)no1 was read as KB-3-1 cytotox 3.3µM*, HT1080 IDH1KD tx 3.7µM*, IL-1B inflam inh 37, HT1080NT lethal 5.8µM* and KB-V1 cytotox 3.7µM*.
Screening Cc1onc(-c2ccccc2)c1C(=O)N1CCN(Cc2ccccc2)CC1 returned KB-3-1 cytotox inactive, HT1080 IDH1KD tx 11%, IL-1B inflam inh 13, HT1080NT lethal 6% and KB-V1 cytotox 23µM*.
NC(=O)CN(Cc1ccccc1)S(=O)(=O)c1ccc2c(c1)OCCO2 was read as KB-3-1 cytotox inactive, HT1080 IDH1KD tx -8%, IL-1B inflam inh 24, HT1080NT lethal 4% and KB-V1 cytotox inactive.
`Cc1oc2ncn(C)c(=O)c2c1C(=O)NCCCN1CCCC(C)C1` (stereo not drawn) gave KB-3-1 cytotox inactive and KB-V1 cytotox inactive.
`CCOC(=O)c1ccc(N(CCC2CO2)S(=O)(=O)c2ccc(C)cc2)cc1` (stereo not drawn) gave KB-3-1 cytotox inactive, HT1080 IDH1KD tx -5%, IL-1B inflam inh -19, HT1080NT lethal -2% and KB-V1 cytotox 21µM*.
For Cc1nn(CC(C)C)c(Cl)c1C(=O)N(C)CC(=O)Nc1ccc(Cl)cc1 the results were KB-3-1 cytotox inactive, HT1080 IDH1KD tx -19%, IL-1B inflam inh 12, HT1080NT lethal -7% and KB-V1 cytotox inconclusive.
`Oc1ccc(N=Cc2ccc(-c3cccs3)s2)cc1` gave KB-3-1 cytotox inactive, HT1080 IDH1KD tx 10µM*, IL-1B inflam inh 14, HT1080NT lethal -28%[9.24 µM] and KB-V1 cytotox inactive.
`COc1ccc(CC(=O)N/N=C\c2cc(Br)c(O)c(Br)c2)cc1` gave KB-3-1 cytotox inactive, HT1080 IDH1KD tx 7%, IL-1B inflam inh 37, HT1080NT lethal 15% and KB-V1 cytotox inconclusive.
`CC(C)N(C(=O)COC(=O)c1ccccc1C(=O)c1ccc(Cl)c([N+](=O)[O-])c1)C(C)C` gave KB-3-1 cytotox inactive, HT1080 IDH1KD tx 21µM*, IL-1B inflam inh -102*, HT1080NT lethal 18µM* and KB-V1 cytotox inactive.
Screening Cc1ccc(C)c(N2CCN(C(=O)c3cccn4c(=O)c5ccccc5nc34)CC2)c1 returned KB-3-1 cytotox inactive and KB-V1 cytotox inactive.
For O=C(CSc1nc2ccccc2c(=O)n1-c1ccc(OC(F)F)cc1)NC1CC1 the results were KB-3-1 cytotox inactive, HT1080 IDH1KD tx 10%, IL-1B inflam inh -1, HT1080NT lethal -4% and KB-V1 cytotox inactive.
Cc1nn(C(C)(C)C)c(OC(=O)c2cccs2)c1S(=O)(=O)c1ccccc1 was read as KB-3-1 cytotox inactive, HT1080 IDH1KD tx inconclusive, IL-1B inflam inh 50, HT1080NT lethal 21µM* and KB-V1 cytotox inactive.
For COc1ccc(S(=O)(=O)NN(C)c2nc(C(F)(F)F)nc3ccccc23)cc1 the results were KB-3-1 cytotox inconclusive, HT1080 IDH1KD tx 16µM*, IL-1B inflam inh 23, HT1080NT lethal 21µM* and KB-V1 cytotox inconclusive.
Screening Fc1ccc(-n2cc(CNCCc3ccncc3)c(-c3ccccc3Cl)n2)cc1 returned KB-3-1 cytotox inactive, HT1080 IDH1KD tx 5%, IL-1B inflam inh -3, HT1080NT lethal -2% and KB-V1 cytotox inactive.
C=CC[n+]1c(-c2ccc(OC)cc2)csc1NNC(=O)Nc1ccccc1 was read as KB-3-1 cytotox inactive, HT1080 IDH1KD tx inconclusive, IL-1B inflam inh -25, HT1080NT lethal inconclusive and KB-V1 cytotox 23µM*.
For S=C(NCCc1ccccc1)Nc1ccccn1 the results were KB-3-1 cytotox inactive, HT1080 IDH1KD tx -1%, IL-1B inflam inh 0, HT1080NT lethal 3% and KB-V1 cytotox 16µM*.
`Oc1ccc(CNc2ccccc2F)c2cccnc12` gave KB-3-1 cytotox 21µM*!, HT1080 IDH1KD tx inconclusive, IL-1B inflam inh 106, HT1080NT lethal inconclusive and KB-V1 cytotox inconclusive.
CCOC(=O)c1[nH]c2ccc(Br)cc2c1NC(=O)CCN1CCC(C(=O)OCC)CC1 was read as KB-3-1 cytotox inconclusive, HT1080 IDH1KD tx -16%, IL-1B inflam inh -64*, HT1080NT lethal -22% and KB-V1 cytotox inconclusive.
Screening Cc1cc(Br)ccc1NC(=O)CNC(=O)Cn1ncc(Cl)c(Cl)c1=O returned KB-3-1 cytotox 5.2µM*, HT1080 IDH1KD tx 2.6µM*, IL-1B inflam inh -98*, HT1080NT lethal 3.7µM* and KB-V1 cytotox inconclusive.
For CCCS(=O)(=O)c1c(S(=O)(=O)CCC)c2c(C)cccn2c1C(=O)N/N=C/c1cc(O)cc(O)c1 the results were KB-3-1 cytotox inconclusive, HT1080 IDH1KD tx 7.3µM*, IL-1B inflam inh 81, HT1080NT lethal inconclusive and KB-V1 cytotox inactive.
Screening Oc1ccc2ccccc2c1/C=C/c1ccc2c(Br)cc(Br)c(O)c2n1 returned KB-3-1 cytotox inconclusive, HT1080 IDH1KD tx 29µM*, IL-1B inflam inh 11, HT1080NT lethal inconclusive and KB-V1 cytotox 4.1µM*.
For COc1ccc(C2=CC(=O)CC(c3ccc(OC)cc3)C2)cc1 (stereo not drawn) the results were KB-3-1 cytotox inconclusive, HT1080 IDH1KD tx 7%, IL-1B inflam inh -24, HT1080NT lethal -15% and KB-V1 cytotox inactive.
For Cc1ccc(C)c(C(=O)Nc2nc3ccccc3[nH]2)c1 the results were KB-3-1 cytotox inactive, HT1080 IDH1KD tx 16%, IL-1B inflam inh 5, HT1080NT lethal 17% and KB-V1 cytotox inactive.
`C[C@]12CC[C@@H]3c4ccc(O)cc4CC[C@H]3[C@@H]1C[C@@H](O)[C@@H]2O[C@@H]1O[C@H](C(=O)O)[C@@H](O)[C@H](O)[C@H]1O` gave KB-3-1 cytotox inactive, HT1080 IDH1KD tx 11%, IL-1B inflam inh 11, HT1080NT lethal 23% and KB-V1 cytotox inactive.
